# PubChem BioAssay
# Unmarked numbers belong to inactive results.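 Rule for the calls: active = viability at or below 10% of carrier control in both of two separate runs; inconclusive = viability at or below 10% in only one of the two runs; inactive = the rest.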
# Experiment: SK-BR-3 cell growth inhibitors, pilot screen, 24 h, human (AID 572);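 note: compound exposure lasted between 18 and 24 h rather than exactly 24 h; 100% = carrier-treated control wells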
# Conditions: SK-BR-3 viability, CellTiter-Glo luminescence, at 10 µM, stronger effect = lower value
row,SMILES,viability
1,CCn1c(SCC(=O)Nc2nnc(C)s2)nnc1-c1ccncc1,112%
2,O=C1CN(Cc2ccccc2)C(=NCc2ccco2)S1,97%
3,COc1ccc(NC(=O)c2cc(C(C)C)on2)c(OC)c1,93.5%
4,COc1ccc(N2CCN(CCCNC(=O)C3(S(=O)(=O)c4ccc(Cl)cc4)CC3)CC2)cc1,87.5%
5,O=c1oc2ccccc2c2c1ncn2-c1ccccc1,100%
6,O=C(Cn1ncc2ccccc21)N1CCN(c2cccc(C(F)(F)F)c2)CC1,89.5%
7,O=C(NCc1ccccn1)c1cccs1,97%
8,O=C(NC1CCCC1)C1CC1c1ccccc1 (configuration not stated),100%
9,CCNc1nc(N2CCOCC2)nc(N(c2ccccc2)c2ccccc2)n1,80.5%
10,Cc1ccc(S(=O)(=O)N(C)Cc2cc3ccccc3[nH]c2=O)cc1,114%
11,COc1ccc(S(=O)(=O)N2CCN(CC(=O)Nc3ccc(C)c(F)c3)CC2)cc1,89.5%
12,CC(C)(C)C(=O)/C=C(\N)c1ccccn1,102%
13,O=c1c2cc(N3CCOCC3)ccc2[nH]c(=S)n1CCCN1CCCCC1,83.5%
14,O=C(CC1CCS(=O)(=O)C1)Nc1ccc[nH]c1=O (configuration not stated),102%
15,CCC(=O)c1ccc(OC(=O)c2ccc(Br)o2)cc1,102%
16,CC1CCN(CCn2c(=S)[nH]c3ncccc3c2=O)CC1,98.5%
17,CC(C)CC(=O)CN1C(=O)C2(OCCO2)c2ccccc21,93.5%
